Only a selection was taken, and the strongest signals are over-represented in it overall.

Experiment in all cases: glycan array binding signal (z-score within array); higher = stronger binding
Common to all, as to conditions: glycan notation: IUPAC condensed, linker removed

Assay [1] has as its target Fuc(a1-2)Gal(b1-3)GalNAc(b1-3)Gal(a1-4)Gal(b1-4)Glc. Put shortly: (§1)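 Glycan array data were curated from 3228 arrays in the Consortium for Functional Glycomics database and kept only where the protein sequence was available. Glycan names were converted to IUPAC-condensed notation, and columns mapping to the same glycan were averaged. The binding signal is a within-array Z-score, averaged across arrays of the same protein sequence at different concentrations or buffers and across linkers. Negative Z-scores can be read as non-binding.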

A further assay deals with Fuc(a1-2)Gal(b1-4)GlcNAc. The method in brief: as §1
The target of assay [2] is Fuc(a1-3)[Gal(b1-4)]GlcNAc(b1-4)Gal(b1-4)[Fuc(a1-3)]GlcNAc(b1-4)Gal(b1-4)[Fuc(a1-3)]GlcNAc. The method in brief: as §1
Assay [3] concerns the target Fuc(a1-3)[GalNAc(b1-4)]GlcNAc. The method in brief:
as §1

In assay [4] the target is Gal(b1-4)GlcNAc(b1-3)Gal(b1-4)Glc. The method in brief:
as §1

For another assay, the target named is Gal3S(b1-4)GlcNAc6S. The method in brief: as §1
The target of the next assay is Gal3S6S(b1-4)GlcNAc6S. The method in brief: as §1
The target in assay [5] is GalNAc(b1-3)Gal(a1-4)Gal(b1-4)GlcNAc. Put shortly:
as §1

The next assay deals with GlcNAc(b1-3)GalNAc. Put shortly: as §1
Assay [6] has as its target GlcNAc(b1-4)GlcNAc(b1-4)GlcNAc(b1-4)GlcNAc(b1-4)GlcNAc. Put shortly:
as §1

A further assay has as its target Kdn(a2-3)Gal(b1-4)GlcNAc. Put shortly: as §1
Assay [7] addresses Man(a1-3)[Man(a1-6)]Man(a1-6)[Man(a1-2)Man(a1-3)]Man(b1-4)GlcNAc(b1-4)GlcNAc. The method in brief:
as §1

Assay [8] deals with Neu5Ac(a2-3)Gal(b1-4)GlcNAc6S. The method in brief:
as §1

The target of assay [9] is Neu5Ac(a2-6)Gal(b1-4)GlcNAc6S. The method in brief: as §1
For assay [10], the target named is Neu5Ac(a2-8)Neu5Ac(a2-8)Neu5Ac. The method in brief: as §1
For assay [11], the target named is Neu5Ac(a2-8)Neu5Ac(a2-8)Neu5Ac(a2-3)Gal(b1-4)Glc. Put shortly: as §1

B1: CLEC7A (Homo sapiens), Q9BXN2 (protein)
chain: MEYHPDLENLDEDGYTQLHFDSQSNTRIAVVSEKGSCAASPPWRLIAVILGILCLVILVIAVVLGTMAIWRSNSGSNTLENGYFLSRNKENHSQPTQSSLEDSVTPTKAVKTTGVLSSPCPPNWIIYEKSCYLFSMSLNSWDGSKRQCWQLGSNLLKIDSSNELGFIVKQVSSQPDNSFWIGLSRPQTEVPWLWEDGSTFSSNLFQIRTTATQENPSPNCVWIHVSVIYDQLCSVPSYSICEKKFSM
Take B1: the “glycan array binding signal (z-score)” value in [1] was 0.301; in the assay with Fuc(a1-2)Gal(b1-4)GlcNAc it was -0.842; in assay [2], 0.278; in assay [3] it was -0.149; in assay [4] it was 0.542; in the assay with Gal3S(b1-4)GlcNAc6S, 1.21. The “glycan array binding signal (z-score)” value with Gal3S6S(b1-4)GlcNAc6S is 5.19; in [5], 0.773; with GlcNAc(b1-3)GalNAc, 3.29; in assay [6], -0.613; with Kdn(a2-3)Gal(b1-4)GlcNAc, 0.64; in [7] it was 0.549. Also, the “glycan array binding signal (z-score)” value is -0.22 in [8], 0.583 in assay [9], 4.19 in [10] and 1.53 in assay [11].

The record behind these values is the supplement of paper PMC8728848.
